Data reported in PubChem BioAssay (NCATS).
Values without a mark were called inactive. Records with an inconclusive call do not appear. Entries that show only a call come without a potency. The source made the active and inactive calls. Calls come from the whole dose curve; as a rule, active = well fitted curve in the direction sought with a large enough effect; inconclusive = small, poorly fitted or top-dose-only effect, or another doubt; inactive = no such curve, though single readings can be large; an effect the other way counts as inactive or inconclusive.

Assays:
[1] = target: Glutathione peroxidase 1 (Homo sapiens) (UniProt P07203); assay: Primary qHTS Assay for Inhibitors of Recombinant Selenoprotein Glutathione Peroxidase 1 (GPX1) (AID 1845191); note: nearly all actives have a fitted effect of over 65% in size
Chain of Glutathione peroxidase 1 (Homo sapiens) (P07203 whole entry, looked up): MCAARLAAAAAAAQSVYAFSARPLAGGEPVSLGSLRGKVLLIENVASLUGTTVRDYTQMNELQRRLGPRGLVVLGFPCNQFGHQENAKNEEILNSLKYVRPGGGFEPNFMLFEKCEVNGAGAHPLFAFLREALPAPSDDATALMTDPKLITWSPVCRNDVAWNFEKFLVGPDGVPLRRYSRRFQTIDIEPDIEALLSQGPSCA
Outline: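 GR-coupled readout: NADPH consumption tracked by fluorescence, ex 340/em 450 nm, at t=0 and after 15 min at RT. Final mix 10 nM GPX1, 1 mM GSH, 0.5 mM CHP, 0.5 mM NADPH, 100 nM GR, 0.01% BSA, following 30 min enzyme–compound preincubation.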

[2] = target: Phospholipid hydroperoxide glutathione peroxidase GPX4 (Homo sapiens) (UniProt P36969); assay: Primary qHTS Assay for Inhibitors of Recombinant Selenoprotein Glutathione Peroxidase 4 (GPX4) (AID 1845192); note: nearly all actives have a fitted effect of over 65% in size; for activity change, negative = inhibition: series mostly up to about 50 µM
Chain of Phospholipid hydroperoxide glutathione peroxidase GPX4 (Homo sapiens) (P36969 whole entry, looked up): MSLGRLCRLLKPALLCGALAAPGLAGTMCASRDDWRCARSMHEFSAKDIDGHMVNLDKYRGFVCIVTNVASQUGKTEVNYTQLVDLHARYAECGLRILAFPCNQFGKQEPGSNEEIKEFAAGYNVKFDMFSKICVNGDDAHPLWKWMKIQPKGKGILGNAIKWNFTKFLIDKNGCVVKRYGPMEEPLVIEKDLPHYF
Outline: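 Steps: GPX4 plus compound, 30 min RT; add GR/GSH/NADPH master mix; start with cumene hydroperoxide; read 340/450 nm fluorescence at 0 and 15 min. Finals were 200 nM GPX4, 1 mM GSH, 0.5 mM CHP, 0.5 mM NADPH, 100 nM GR.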

[3] = target: Luciferin 4-monooxygenase (Photinus pyralis) (UniProt P08659); assay: Primary firefly luciferase (FLuc) qHTS assay for identification of artifact compounds. (AID 1845220); note: nearly all actives have a fitted effect of over 60% in size; for activity change, negative = inhibition: series mostly up to about 54 µM
Outline: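 Enzymatic FLuc inhibition assay: compounds pre-exposed to luciferin/ATP (10 uM each) for 15 min, then purified P. pyralis enzyme at 10 nM added. Read-out: luminescence at 5 min.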

[4] = Primary fluorescence-based thiol-reactive (MSTI) qHTS assay for identification of artifact compounds. (AID 1845221); note: nearly all actives have a fitted effect of over 65% in size; note: potency is the fitted concentration of half-maximal effect;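 for activity change, negative = thiol reactive: series mostly up to about 54 µM; thiol-reactive compounds lower the probe fluorescence signal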
Outline: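 One-hour, room-temperature, dark incubation of compound with 4 uM MSTI in PBS (pH 7.4, 2% DMSO) precedes a fluorescence read at 525 nm excitation, 598 nm emission; Hill-equation fitting yields concentration-response values.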

[5] = test system: Nanoluciferase (engineered Oplophorus gracilirostris luciferase); assay: Primary Nanoluciferase (NLuc) qHTS assay for identification of artifact compounds. (AID 1845222);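 note: NLuc secreted into diluted conditioned medium of S16 cells; series mostly up to about 54 µM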
Outline: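 S16 cell supernatant NLuc, 1:55; cpds qHTS; 15 min RT dark; Nano-Glo substrate 1:100, 5 min; luminescence; Hill fit of % inhibition.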

[6] = Primary redox qHTS assay for identification of artifact compounds. (AID 1845223)
Outline: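 Redox-cycling detection via DTT (250 uM final) oxidation coupled to Amplex Red (25 uM)/HRP (250 mU/mL) in HBSS. 15 min preincubation plus 30 min after DTT, room temperature. Ex/Em 525/598 nm; 4-parameter Hill fit against DMSO and 10 uM DA3003.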

Structure (SMILES): CC(=O)O[C@H]1CC[C@@]2(C)C(CC[C@@H](C)[C@]23Cc2c(O)cc4c(c2O3)CN([C@@H](CCC(=O)O)C(=O)O)C4=O)C1(C)C (some centres not stated)
- Potency [1]: inactive
- Potency [2]: inactive
- Potency [3]: inactive
- Potency [4]: inactive
- Potency [5]: inactive
- Potency [6]: inactive

Structure (SMILES): Cc1nc(NC(=O)N2CCCC2C(N)=O)sc1-c1csc(C(C)(C)C)n1 (configuration not stated)
- Potency [1]: inactive
- Potency [2]: inactive
- Potency [3]: inactive
- Potency [4]: inactive
- Potency [5]: inactive
- Potency [6]: inactive

Structure (SMILES): CC(=O)N[C@H]1[C@H](O[C@H]2CC[C@@]3(C)C(CC[C@]4(C)C3CC=C3C5CC(C)(C)CC[C@]5(C(=O)O)[C@H](O)C[C@]34C)C2(C)C)O[C@H](CO[C@@H]2OC[C@H](O)[C@H](O)[C@H]2O[C@@H]2OC[C@@H](O)[C@H](O)[C@H]2O)[C@@H](O)[C@@H]1O (some centres not stated)
- Potency [1]: inactive
- Potency [2]: inactive
- activity change, negative = inhibition [3]: -1.17% [at 11.6 µM]
- activity change, negative = thiol reactive [4]: 85% [at 11.5 µM]
- activity, negative = inhibition [5]: 0% [at 11.6 µM]
- redox activity (% of DA3003) [6]: 8.12% [at 11.5 µM]

Structure (SMILES): C=C[C@@]12COC(=O)C(=C)C1[C@@H](O)[C@H](C(=C)C(=O)OC)[C@@H](OC(=O)C(=C)CO)C2 (some centres not stated)
- Potency [1]: inactive
- Potency [2]: inactive
- Potency [3]: inactive
- Potency [4]: 11.6 µM (active)
- Potency [5]: inactive
- Potency [6]: inactive

Structure (SMILES): O=C(NCc1cccc(O)c1)c1cc2cc(F)ccc2[nH]1
- Potency [1]: inactive
- Potency [2]: inactive
- Potency [3]: inactive
- Potency [4]: inactive
- Potency [6]: inactive

Structure (SMILES): CC(=O)NC[C@H]1CN(c2ccc(N3CCN(C(=O)CO)CC3)c(F)c2)C(=O)O1
- Potency [1]: inactive
- Potency [2]: inactive
- Potency [3]: inactive
- Potency [4]: inactive
- Potency [5]: inactive
- Potency [6]: inactive

Structure (SMILES): CC/C=C\CCO[C@@H]1O[C@H](CO)[C@@H](O)[C@H](O)[C@H]1O
- Potency [1]: inactive
- Potency [2]: inactive
- Potency [3]: inactive
- Potency [4]: 5.97 µM (active)
- Potency [6]: inactive

Structure (SMILES): CC12CCC3c4ccc(O)cc4CCC3C1CC(OC1OC(C(=O)O)C(O)C(O)C1O)C2O (configuration not stated)
- Potency [1]: inactive
- Potency [2]: inactive
- Potency [3]: inactive
- Potency [4]: inactive
- Potency [6]: inactive

Structure (SMILES): CC1=C(C(=O)O)/C(=C/CO[C@@H]2O[C@H](COC(=O)/C=C/c3ccc(O)cc3)[C@@H](O)[C@H](O)[C@H]2O)C(O)C1 (some centres not stated)
- Potency [1]: inactive
- Potency [2]: inactive
- Potency [3]: inactive
- Potency [4]: 1.46 µM (active)
- Potency [5]: inactive
- Potency [6]: inactive

Structure (SMILES): Cc1ccc(S(=O)(=O)c2ccc([N+](=O)[O-])o2)cc1
- Potency [1]: inactive
- Potency [2]: inactive
- Potency [3]: inactive
- Potency [4]: 10.6 µM (active)
- Potency [6]: inactive

Structure (SMILES): CC(C)C(C(=O)N(C)C(C)C(N)=O)N(C)C(=O)C1CCCN1C(=O)/C=C/C=C/C(O)C(C)O (configuration not stated)
- Potency [1]: inactive
- Potency [2]: inactive
- Potency [3]: inactive
- Potency [4]: inactive
- Potency [6]: inactive

Structure (SMILES): C=C(C(=O)O)[C@@H]1CC[C@@]2(C)CC[C@H](O)[C@@]2(C(C)=O)C1
- Potency [1]: inactive
- Potency [2]: inactive
- Potency [3]: inactive
- Potency [4]: 11.9 µM (active)
- Potency [6]: inactive

Structure (SMILES): CC12CCC3c4ccc(OC5OC(C(=O)O)C(O)C(O)C5O)cc4CCC3C1CCC2O (configuration not stated)
- Potency [1]: inactive
- Potency [2]: inactive
- Potency [3]: inactive
- Potency [4]: inactive
- Potency [6]: inactive

Structure (SMILES): Cc1oc2ccccc2c1CNC(=O)NCc1cccs1
- Potency [1]: inactive
- Potency [2]: inactive
- Potency [3]: inactive
- Potency [4]: inactive
- Potency [6]: inactive

Structure (SMILES): CC1=C(CCC(C)CC(=O)O)[C@@]2(C)CCCC(C)(C)C2CC1=O (some centres not stated)
- Potency [1]: inactive
- Potency [2]: inactive
- Potency [3]: inactive
- Potency [4]: inactive
- Potency [6]: inactive

Structure (SMILES): Cc1nc(C)c(-c2ccc(C3CCC(CC(=O)O)CC3)cc2)nc1C(N)=O (configuration not stated)
- Potency [1]: inactive
- Potency [2]: inactive
- Potency [3]: inactive
- Potency [4]: inactive
- Potency [6]: inactive

Structure (SMILES): C=C[C@H]1C(O[C@@H]2O[C@H](CO)[C@@H](O)[C@H](O)[C@H]2O)OC=C2C(=O)N3CCc4c([nH]c5ccccc45)C3CC21 (some centres not stated)
- Potency [1]: inactive
- Potency [2]: inactive
- Potency [3]: inactive
- Potency [4]: inactive
- Potency [5]: inactive
- Potency [6]: inactive

Structure (SMILES): CCN(CC)Cc1ccc(C(=O)N(CCc2ccccc2OC)[C@@H]2CCNC2)cc1
- Potency [1]: inactive
- Potency [2]: inactive
- Potency [3]: inactive
- Potency [4]: inactive
- Potency [6]: inactive

Structure (SMILES): C=C1CC[C@H]2[C@@](C)(CCC(O)[C@@]2(C)CO)[C@@H]1CCC1=CCOC1=O (some centres not stated)
- Potency [1]: inactive
- Potency [2]: inactive
- Potency [3]: inactive
- Potency [4]: inactive
- Potency [6]: inactive

Structure (SMILES): Cc1cc(Cl)ccc1COc1ccnn1-c1cc(C(=O)O)ccn1
- Potency [1]: inactive
- Potency [2]: inactive
- Potency [3]: inactive
- Potency [4]: inactive
- Potency [6]: inactive

Structure (SMILES): C=C1C[C@]23C[C@H]1[C@@H](O)C[C@H]2[C@@]12C=C[C@H](O)[C@@](C)(C(=O)O1)[C@H]2[C@@H]3C(=O)O
- Potency [1]: inactive
- Potency [2]: inactive
- Potency [3]: inactive
- Potency [4]: inactive
- Potency [6]: inactive

Structure (SMILES): CC1(C)CC2C(C1)C(C)(O)C13CC1(COC3=O)C2O (configuration not stated)
- Potency [1]: inactive
- Potency [2]: inactive
- Potency [3]: inactive
- Potency [4]: inactive
- Potency [6]: inactive
